Results on 26 molecules are retold here after PubChem BioAssay AID2314 (National Center for Advancing Translational Sciences (NCATS), 2010).

The whole screen tested about 300,000 compounds, of which about 37,000 (12%) were called active. What follows is part of a selection rich in actives, with near analogues and random picks from the rest. Values without a mark were called inactive. No stated cut-off is given here; in the data, active means max response mostly above about 13% (no sharp cut-off); inactive means mostly below about 14%.

This experiment is described as follows: Cycloheximide Counterscreen for Small Molecule Inhibitors of Shiga Toxin. Further: read at 38.3 µM for the half of the compounds with a filed dose; 0% is about no effect. The settings on record: cell reporter, cycloheximide protein synthesis inhibition counterscreen; hits give high values. In general terms: Counterscreens check selectivity or assay interference.
Take `CCOc1ccc(NC(=O)CC(Cc2ccc(Cl)cc2)C(=O)O)cc1` (stereo unspecified): the max response was -1.1%.

`COc1ccc(C(C)NC(=O)C2CCCC2)cc1` (stereo unspecified): the max response is -0.457%.

As for `O=C(c1cc(-c2ccncc2)nc2ccccc12)N1CCC2(CC1)OCCO2`, the max response was 2.43%.

Take `O=C(N/N=C/c1cccnc1)c1cc2ccccc2cc1O`: the max response is 35.6% (active).

Turning to `CCc1c(C)c2ccc(OC3CCCCC3=O)cc2oc1=O` (stereo unspecified), the max response was 16.5% (active).

Turning to `Cc1cccc(OCC(=O)Nc2ccccc2F)c1`, the max response is 44.1% (active).

Regarding `O=C1CCCN2N=C(SCC(=O)Nc3ccc(Br)cc3)SC2=N1`, the max response is 7.4%.

With `CCOc1ccccc1C(=O)NC1CC2CCCC(C1)N2Cc1ccccc1` (stereo unspecified), the max response was -3.26%.

Consider `Cc1ccc(CSc2nc(-c3ccccc3)c(C#N)c(=O)[nH]2)cc1`, for which the max response is -11.1%.

For `O=C(CN(C(=O)c1csnn1)c1ccc(Br)cc1)NC1CCCC1`, the max response is -2.24%.

With `Cc1cc(NC(=O)c2ccc(F)cc2)ccc1NC(=O)c1ccco1`, the max response is 9.36%.

`NS(=O)(=O)c1ccc(NC(=O)COC(=O)CCc2c[nH]c3ccccc23)cc1`: the max response is -3.16%.

For the molecule `COc1ccccc1-c1sc2ccccc2c1-c1ccc(C(C)=O)cc1`, the max response is 25.3% (active).

Regarding `CCN(C(=O)CSc1nnc(-c2ccncc2)o1)c1ccccc1`, the max response is -2.4%.

As to `O=c1oc(-c2ccccc2NS(=O)(=O)c2ccc(Cl)cc2)nc2ccccc12`, the max response was -0.333%.

On to `Cc1ccc2c(c1)N(CC(=O)NCC1CCCO1)C(=O)CO2` (stereo unspecified), for which the max response was -1.04%.

Turning to `O=C(c1cc2cc(Br)cc(Br)c2oc1=O)N1CCOCC1`, the max response is 0.493%.

Consider `COc1cc(C2C(N3C(=O)c4ccccc4C3=O)C(=O)N2c2ccc(C)c(C)c2)cc(OC)c1OC` (stereo unspecified), for which the max response was -1.4%.

`COc1cccc(NC(=O)Cn2cnc3sc(C)c(S(=O)(=O)N4CCN(C)CC4)c3c2=O)c1`: the max response is -1.26%.

With `Cc1cc(C)c2nc(N(CCN(C)C)C(=O)/C=C/c3cccs3)sc2c1`, the max response is -3.7%.

`CCSc1nc(C)c(CCOc2cccc(C)c2)c(=O)[nH]1`: the max response was 1.14%.

Consider `CCOC(=O)C(NS(=O)(=O)c1ccc(C)cc1)(C(F)(F)F)P(=O)(OCC(C)C)OCC(C)C` (stereo unspecified), for which the max response was -2.77%.

Take `COc1cc(C(=S)N2CCOCC2)ccc1O`: the max response was -0.128%.

`Cc1cccc(C(=O)OC(C)CN2CCN(C)CC2)c1` (stereo unspecified): the max response was 41.3% (active).

For the molecule `COc1ccc(C(=O)OCC(=O)NCC2CCCCC2)cc1S(=O)(=O)N1CCCc2ccccc21`, the max response is -2.88%.

In the case of `Cc1cc(C)nc(N2CCN(c3ncnc4c3oc3ccccc34)CC2)n1`, the max response is 10.4%.
